Measured values taken from PubChem BioAssay AID1159580 (chemical genetic matrix, 2015).
Among all 5,500 compounds or so, about 2,000 (36%) were called active. Another 18% or so got no clear call; they are omitted. Rule as the data show it: active = normalized growth mostly below about 0.91 (no sharp cut-off); inconclusive = no clear call, values can overlap the other calls; inactive = mostly above about 0.92. Some of the results follow.

Assay: chemical genetic growth profiling, strain panel (AID 1159580);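 also: tested at 20 µM; growth read once vehicle control cultures reached saturation at 30 °C; 1 = growth at the plate median or of vehicle wells; lower values mean less growth of the strain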
Conditions: growth OD
[1] = S. cerevisiae deletion strains, locus YBR021W, strain FUR4, active compounds read low
[2] = S. cerevisiae deletion strains, locus YBR229C, strain ROT2, active compounds read low
[3] = S. cerevisiae deletion strains, locus YCL029C, strain bik1, active compounds read low
[4] = S. cerevisiae deletion strains, locus YDL035C, strain GPR1, active compounds read low
[5] = S. cerevisiae deletion strains, locus YDL074C, strain BRE1, active compounds read low
[6] = S. cerevisiae deletion strains, locus YDL101C, strain DUN1, active compounds read low
[7] = S. cerevisiae deletion strains, locus YDL185W, strain tfp1, active compounds read low
[8] = S. cerevisiae deletion strains, locus YDL192W, strain arf1, active compounds read low
[9] = S. cerevisiae deletion strains, locus YDR101C, strain arx1, active compounds read low
[10] = S. cerevisiae deletion strains, locus YDR162C, strain NBP2, active compounds read low
[11] = S. cerevisiae deletion strains, locus YDR318W, strain mcm21, active compounds read low
[12] = S. cerevisiae deletion strains, locus YDR388W, active compounds read low
[13] = S. cerevisiae deletion strains, locus YDR502C, strain sam2, active compounds read low
[14] = S. cerevisiae deletion strains, locus YER110C, active compounds read low
[15] = S. cerevisiae deletion strains, locus YER155C, strain BEM2, active compounds read low
[16] = S. cerevisiae deletion strains, locus YER167W, strain BCK2, active compounds read low
[17] = S. cerevisiae deletion strains, locus YGL078C, strain dbp3, active compounds read low
[18] = S. cerevisiae deletion strains, locus YGL086W, strain mad1, active compounds read low
[19] = S. cerevisiae deletion strains, locus YGL248W, strain PDE1, active compounds read low
[20] = S. cerevisiae deletion strains, locus YGR078C, strain PAC10, active compounds read low
[21] = S. cerevisiae deletion strains, locus YGR135W, strain pre9, active compounds read low
[22] = S. cerevisiae deletion strains, locus YGR252W, strain gcn5, active compounds read low
[23] = S. cerevisiae deletion strains, locus YHR079C, strain IRE1 (second series), active compounds read low
[24] = S. cerevisiae deletion strains, locus YHR094C, strain hxt1, active compounds read low
[25] = S. cerevisiae deletion strains, locus YHR129C, strain ARP1, active compounds read low
[26] = S. cerevisiae deletion strains, locus YHR200W, strain rpn10, active compounds read low
[27] = S. cerevisiae deletion strains, locus YIL066C, strain RNR3, active compounds read low
[28] = S. cerevisiae deletion strains, locus YIL073C, strain SPO22, active compounds read low
[29] = S. cerevisiae deletion strains, locus YIL125W, strain kgd1, active compounds read low
[30] = S. cerevisiae deletion strains, locus YIR030C, strain dcg1, active compounds read low
[31] = S. cerevisiae deletion strains, locus YJL095W, strain BCK1, active compounds read low
[32] = S. cerevisiae deletion strains, locus YJL134W, strain LCB3, active compounds read low
[33] = S. cerevisiae deletion strains, locus YJL168C, strain set2, active compounds read low
[34] = S. cerevisiae deletion strains, locus YJL187C, strain SWE1 (second series), active compounds read low
[35] = S. cerevisiae deletion strains, locus YKL009W, strain mrt4, active compounds read low
[36] = S. cerevisiae deletion strains, locus YKL068W, active compounds read low
[37] = S. cerevisiae deletion strains, locus YKL085W, strain MDH1 (second series), active compounds read low
[38] = S. cerevisiae deletion strains, locus YKL085W, strain MDH1, active compounds read low
[39] = S. cerevisiae deletion strains, locus YKL190W, strain CNB1, active compounds read low
[40] = S. cerevisiae deletion strains, locus YKR001C, strain vps1, active compounds read low
[41] = S. cerevisiae deletion strains, locus YLR039C, strain RIC1, active compounds read low
[42] = S. cerevisiae deletion strains, locus YLR058C, strain SHM2, active compounds read low
[43] = S. cerevisiae deletion strains, locus YLR102C, strain apc9, active compounds read low
[44] = S. cerevisiae deletion strains, locus YLR268W, strain sec22, active compounds read low
[45] = S. cerevisiae deletion strains, locus YLR330W, strain CHS5, active compounds read low
[46] = S. cerevisiae deletion strains, locus YLR342W, strain FKS1 (second series), active compounds read low
[47] = S. cerevisiae deletion strains, locus YLR371W, strain rom2, active compounds read low
[48] = S. cerevisiae deletion strains, locus YLR418C, strain cdc73, active compounds read low
[49] = S. cerevisiae deletion strains, locus YML016C, strain PPZ1, active compounds read low
[50] = S. cerevisiae deletion strains, locus YML032C, strain rad52, active compounds read low
[51] = S. cerevisiae deletion strains, locus YML124C, strain tub3, active compounds read low
[52] = S. cerevisiae deletion strains, locus YMR078C, strain ctf18, active compounds read low
[53] = S. cerevisiae deletion strains, locus YMR223W, strain ubp8, active compounds read low
[54] = S. cerevisiae deletion strains, locus YMR307W, strain GAS1, active compounds read low
[55] = S. cerevisiae deletion strains, locus YNL067W, strain RPL9B, active compounds read low
[56] = S. cerevisiae deletion strains, locus YNL153C, strain GIM3, active compounds read low
[57] = S. cerevisiae deletion strains, locus YNL233W, strain BNI4, active compounds read low
[58] = S. cerevisiae deletion strains, locus YNL250W, strain rad50, active compounds read low
[59] = S. cerevisiae deletion strains, locus YNL271C, strain bni1, active compounds read low
[60] = S. cerevisiae deletion strains, locus YNL298W, strain CLA4, active compounds read low
[61] = S. cerevisiae deletion strains, locus YNL307C, strain MCK1, active compounds read low
[62] = S. cerevisiae deletion strains, locus YNR052C, strain pop2, active compounds read low
[63] = S. cerevisiae deletion strains, locus YOL012C, strain htz1
[64] = S. cerevisiae deletion strains, locus YOL147C, strain pex11, active compounds read low
[65] = S. cerevisiae deletion strains, locus YOR061W, strain CKA2, active compounds read low
[66] = S. cerevisiae deletion strains, locus YOR069W, strain VPS5, active compounds read low
[67] = S. cerevisiae deletion strains, locus YOR136W, strain idh2, active compounds read low
[68] = S. cerevisiae deletion strains, locus YOR144C, strain elg1, active compounds read low
[69] = S. cerevisiae deletion strains, locus YOR184W, strain ser1, active compounds read low
[70] = S. cerevisiae deletion strains, locus YOR316C, strain cot1, active compounds read low
[71] = S. cerevisiae deletion strains, locus YPR119W, strain clb2, active compounds read low
[72] = S. cerevisiae deletion strains, locus YPR141C, strain kar3, active compounds read low
[73] = S. cerevisiae deletion strains, locus YPR163C, strain tif3, active compounds read low
[74] = S. cerevisiae deletion strains, locus YPR167C, strain met16, active compounds read low
[75] = S. cerevisiae deletion strains, strain wtn01, active compounds read low
[76] = S. cerevisiae deletion strains, locus YGR229C, strain SMI1, active compounds read low
[77] = S. cerevisiae deletion strains, locus YNL322C, strain KRE1, active compounds read low

Measured: normalized growth

COc1cc2c(cc1O)C(Cc1ccc(O)cc1)N(C)CC2 (stereo unspecified)
inactive: S. cerevisiae deletion strains, locus YAL013W, strain DEP1, active compounds read low 1.01 | [1] 1.02 | [2] 1.02 | [3] 1 | [4] 1.05 | [5] 1.06 | [6] 1.02 | [7] 1.01 | [8] 1.02 | [9] 1.01 | [10] 1.05 | [11] 1.01 | [12] 1.01 | [13] 0.979 | [14] 0.977 | [15] 1.01 | [16] 1.02 | [17] 0.984 | [18] 1.01 | [19] 1.03 | [20] 1.02 | [21] 0.981 | [22] 0.923 | [23] 0.991 | [24] 0.982 | [25] 1.02 | [26] 0.986 | [27] 1.03 | [28] 0.998 | [29] 1.01 | [30] 1 | [31] 1.03 | [32] 1.02 | [33] 0.998 | [34] 1.02 | [35] 1.02 | [36] 0.998 | [37] 1.01 | [38] 1.01 | [39] 1.02 | [40] 1.01 | [41] 1.05 | [42] 1.04 | [43] 0.977 | [44] 1.03 | [45] 1.02 | [46] 1.07 | [47] 1.01 | [48] 1.01 | [49] 1.02 | [50] 1.01 | [51] 0.999 | [52] 0.994 | [53] 0.993 | [54] 1.12 | [55] 1.01 | [56] 1.01 | [57] 1.01 | [58] 1 | [59] 1.01 | [60] 1.01 | [61] 0.994 | [62] 0.982 | [63] 0.669 | [64] 1 | [65] 1.03 | [66] 1.01 | [67] 0.972 | [68] 0.996 | [69] 1.05 | [70] 0.989 | [71] 0.991 | [72] 1.01 | [73] 0.998 | [74] 0.973 | [75] 1.01

O=c1ccn([C@@H]2O[C@H](COP(=O)(O)OP(=O)(O)O)[C@@H](O)[C@H]2O)c(=O)[nH]1
inactive: S. cerevisiae deletion strains, locus YAL040C, strain CLN3, active compounds read low 0.981 | S. cerevisiae deletion strains, locus YCL061C, strain MRC1 (second series), active compounds read low 0.991 | S. cerevisiae deletion strains, locus YDR363W, strain ESC2, active compounds read low 0.981 | S. cerevisiae deletion strains, locus YER002W, strain NOP16, active compounds read low 0.995 | [76] 0.972 | S. cerevisiae deletion strains, locus YJR075W, strain HOC1, active compounds read low 0.976 | [54] 0.985 | [56] 0.983 | S. cerevisiae deletion strains, locus YNL175C, strain NOP13, active compounds read low 0.988 | S. cerevisiae deletion strains, locus YNL197C, strain WHI3, active compounds read low 0.967 | S. cerevisiae deletion strains, locus YNL224C, strain SQS1, active compounds read low 0.992 | [77] 0.971 | S. cerevisiae deletion strains, locus YOR083W, strain WHI5 (second series), active compounds read low 0.992 | S. cerevisiae deletion strains, locus YPL241C, strain CIN2, active compounds read low 1

NC(N)=NCCC[C@@H](NC(=O)[C@@H](N)Cc1ccc(O)cc1)C(=O)O
inactive: [1] 1.01 | [2] 1.01 | [3] 1.01 | [4] 1.02 | [5] 1.01 | [6] 1 | S. cerevisiae deletion strains, locus YDL134C, strain PPH21, active compounds read low 1.01 | [7] 1.01 | [8] 1.01 | [9] 0.996 | S. cerevisiae deletion strains, locus YDR150W, strain NUM1, active compounds read low 1.01 | [10] 1 | [11] 1.01 | [12] 1.01 | [13] 1.02 | S. cerevisiae deletion strains, locus YEL061C, strain CIN8, active compounds read low 1.01 | [14] 1.02 | [15] 1.01 | [16] 1.01 | [17] 1.01 | [18] 1 | [19] 1.01 | [20] 0.996 | [21] 1.01 | [76] 0.997 | [22] 0.99 | S. cerevisiae deletion strains, locus YHR030C, strain SLT2, active compounds read low 1.01 | [23] 1.01 | [24] 1.01 | [25] 1 | [26] 1.01 | [27] 1.01 | [28] 1.03 | [29] 1.01 | [30] 1.01 | [31] 0.996 | [32] 1.01 | [33] 1.01 | [34] 1.01 | S. cerevisiae deletion strains, locus YJR043C, strain POL32, active compounds read low 1.01 | [35] 0.997 | [36] 1.01 | [37] 1.01 | [38] 1.01 | [39] 1.01 | [40] 0.993 | [41] 1.03 | [42] 1.01 | [43] 1.01 | S. cerevisiae deletion strains, locus YLR262C, strain YPT6, active compounds read low 0.992 | [44] 1.01 | [45] 1.01 | [46] 1.02 | [47] 1.01 | [48] 1.02 | [49] 1 | [50] 1.02 | [51] 1.01 | [52] 1.01 | [53] 1.01 | [54] 0.979 | [55] 1.01 | [56] 0.993 | [57] 1.01 | [58] 0.998 | [59] 1.01 | [60] 1.01 | [61] 1.01 | [77] 1.01 | [62] 1.02 | S. cerevisiae deletion strains, locus YOL006C, strain TOP1, active compounds read low 1.03 | [63] 1.88 | [64] 1.01 | [65] 1.01 | [66] 1.01 | [67] 1 | [68] 1.01 | [69] 1.01 | [70] 1.01 | S. cerevisiae deletion strains, locus YPL055C, strain LGE1, active compounds read low 1 | [71] 1.01 | [72] 1.01 | [73] 1.02 | [74] 1.01 | [75] 0.999 | S. cerevisiae strains, strain wild type, active compounds read low 1
